Results from the supplement of paper PMC10338343.
± gives the standard deviation. Over roughly 6,200 sequences, “pre-steady-state target cleavage rate” has its median near 0.29; the highest 2% begin near 2. Shown is part of a subset that was picked to be rich in the highest values.

Test system: MIWI (PIWIL1) piRISC loaded with piRNA #1 (30 nt)
Assay: pre-steady-state target cleavage rate (min^-1); MIWI and MILI are mouse PIWI proteins and EfPiwi is from a freshwater sponge; tags in brackets are library labels; higher = faster piRNA-guided slicing of the target
Details: guide: piRNA #1 5'p-UGAGGUAGUAGGUUGUAUAGUAUCCAGAGG; auxiliary factor: 500 nM mouse GTSF1
Procedure, shortened: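 In Cleave-'n-Seq, a transcribed, DNA-blocked target RNA library (0.1 nM) was combined with 1 nM active affinity-purified piRISC bearing one synthetic guide, with or without 500 nM GTSF1 partner protein. Reactions ran in HEPES–potassium acetate buffer at 33 °C for 0–8 or 0–960 min. Uncleaved targets were sequenced and normalised to depth and to weakly complementary targets, three trials were pooled, and k3 was capped at 0.0001 min^-1. The pre-steady-state cleavage rate was obtained by fitting a burst-and-steady-state model.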

Row | Sequence | pre-steady-state target cleavage rate
1 | CCUCUGGUUUCUAUACAACCUACUACCUCA | 2.25 ± 0.15
2 | CCUCUGGAUACUAUAGAACCUACAACCUCA | 0.0249 ± 0.007
3 | GGUCUGGUUUCUAUACAACCUACUACCUCA | 1.8 ± 0.12
4 | GGUCAGGAUACUAUACAACCUACUAGCUCA | 0.255 ± 0.033
5 | GCUCUGCAUACUAUACAACCUACUACCACA | 1.98 ± 0.18
6 | GGAGACCUUACUGUACAACCUACUACCUCA | 0.655 ± 0.077
7 | CCUCGGAUACUAUACAACCUACUACCUCA | 1.96 ± 0.13
8 | GGAGACCUAACUAUACAACGUACUACCACA | 0.165 ± 0.031
9 | GGAGAUGAUACUAUACAACCUACUACCUCA | 1.86 ± 0.095
10 | GGAGACGAUACUUUACAACCUACUAGCUCA | 0.142 ± 0.027
11 | GCUCUGGAAACUAUUCAACCUACUACCUCA | 1.68 ± 0.12
12 | CCACAGGAUACUAUACAACCUACUACCUCA | 1.87 ± 0.13
13 | GCUCACGAUACUAUACAACCUACUACCUCA | 1.83 ± 0.092
14 | GCUCGGGAUACUAUACAACCUACUACCUCA | 1.5 ± 0.071
15 | CCUCUCCAUACUAUACAACCUACUACCUCA | 2.04 ± 0.12
16 | GGUCUGGAUAGUAUACAACCUACUACCUGA | 0.248 ± 0.041
17 | GCUCUGGAUACUAUACAACCUACUACCUACA | 1.87 ± 0.13
18 | GCUCUGCUUACUAUACAACCUACUACCUCA | 1.96 ± 0.12
19 | GCUCUGGAUACUAAAGAACCUACUACCUCA | 1.17 ± 0.087
20 | GGAGACCUAUCUAUACAACCUACUCACCUCA | 0.537 ± 0.059
21 | CCUCAGGAAACUAUACAACCUACUACCUCA | 2.04 ± 0.1
22 | GCUCUGGAUACUAUACAACCUACUACUCA | 1.64 ± 0.14
23 | GGAGAGGAUACUAUUCAACCUACUACCUCA | 1.23 ± 0.062
24 | CCUCUGGAUACUAUACAACCUACUACCCUCA | 1.38 ± 0.097

Row | Sequence | pre-steady-state target cleavage rate
25 | GGUCUGGCUACUAUACAACCUACUACCUCA | 1.99 ± 0.11
26 | GGAGACCUAUGAUAUGUACCAACAACCUCA | < 0.0001
27 | GGACUGGAUAACUAUACAACCUACUACCUCA | 1.11 ± 0.087
28 | GGUCUGCAUACUAUACAACCUACUACCUGA | 0.677 ± 0.13
29 | GCUCUGGAUACUACACAACCUACUACCUCA | 1.89 ± 0.095
30 | GCUCUGGAUACUAUUCAACCUACAACCUCA | 1.3 ± 0.099
31 | CCCCUGGAUACUAUACAACCUACUACCUCA | 2.45 ± 0.15
32 | GGAGAGGAUACUAUAGCAACCUACUACCUCA | 0.61 ± 0.07
33 | GCUCUGGCAUACUAUACAACCUACUACCUCA | 2.17 ± 0.12
34 | CCUCUGGAUACUAUACAACCCUACUACCUCA | 0.00658 ± 0.0036
35 | CCUCUGGAUACUAUAGAACCUACUACCUCA | 0.664 ± 0.06
36 | GCUCUGGAUAGUAUACUACCUACUACCUCA | 0.858 ± 0.049
37 | GGUCUUGGAUACUAUACAACCUACUACCUCA | 1.87 ± 0.11
38 | CCUCUGGUUACUUUACAACCUACUACCUCA | 2.24 ± 0.16
39 | GGAGACCUAUCUUUACAACCUACUACCUGA | 0.101 ± 0.025
40 | GGAGACCAUACAAUACAACCUACUAGCUCA | 0.486 ± 0.067
41 | GGAGACCUAUGAAUACUAGCUACUACCUCA | < 0.0001
42 | GCACUGGAUACUAUACAACCAACUACCUCA | 0.167 ± 0.017
43 | CCUCUGGAUACUAUACAACCUAUUACCUCA | 2.07 ± 0.13
44 | CCUAUGGAUACUAUACAACCUACUACCUCA | 2.15 ± 0.12
45 | GGUCUGGAUACUAUAGAACCUACUACCACA | 0.0228 ± 0.0058
46 | GGAGUGGAUACUAAUACAACCUACUACCUCA | 1.4 ± 0.1
47 | GCUCUGGAAACUAUACAACCUACUACCACA | 1.42 ± 0.15
48 | GGAGACCUUACUAUACAACCUACCACCUCA | 0.847 ± 0.06

Row | Sequence | pre-steady-state target cleavage rate
49 | CCUCUGGAUACUAUGCAACCUACUACCUCA | 2.09 ± 0.13
50 | GGACUGGAUACGAUACAACCUACUACCUCA | 1.64 ± 0.1
51 | GCUCUGGAUACUAUCCAACCUACUACCUCA | 2.05 ± 0.14
52 | CCUCAGCAUACUAUACAACCUACUACCUCA | 2.12 ± 0.13
53 | GCUCUGGAUACUAUACAACCUACAUACCUCA | 1.87 ± 0.16
54 | GCUCUGCAUACAAUACAACCUACUACCUCA | 1.82 ± 0.13
55 | CCUCUGCAUACUAUACAACCUACAACCUCA | 1.7 ± 0.12
56 | CCUCUCGAUACUAUACAACCUUCUACCUCA | 0.676 ± 0.035
57 | GGUCUGGUUACUAUACAACCUACUACCACA | 0.747 ± 0.068
58 | GGAGACCUAUCUAUACUACCUACUACCUCA | 0.0899 ± 0.011
59 | GGACUGGAUACUAUACUACCUACAACCUCA | 0.39 ± 0.057
60 | GGAGACGAUACUAUACUAGCUACUACCUCA | 0.579 ± 0.048
61 | GGACUGGAUAUUAUACAACCUACUACCUCA | 1.62 ± 0.11
62 | GCUCUGGUUUCUAUACAACCUACUACCUCA | 2 ± 0.12
63 | GGUCUGCAUACUAUACAACCUACUACCACA | 0.7 ± 0.07
64 | GCUCUCGAUACUAUACAACCUACUACCACA | 2.17 ± 0.15
65 | GGUCAGGAUACUAAACAACCUACUACCUCA | 1.74 ± 0.096
66 | GGAGACCUAUCUUUUCAACCUACUACCUCA | 0.0982 ± 0.032
67 | CCCUGGAUACUAUACAACCUACUACCUCA | 2.52 ± 0.18
68 | GGAGACCUAACUAUACAACGUACUAGCUCA | 0.024 ± 0.0084
69 | GCUCUGGUUACUAUACAACCUACAACCUCA | 1.33 ± 0.079
70 | CCUCUGGAUACUAUACAACCUAGUACCUCA | 0.172 ± 0.039
71 | CCUCUGGAUACUUUACAACCUACUACCUGA | 0.715 ± 0.1
